Laboratory results as given in PubChem BioAssay (Tox21).
Calls of active or inactive are those of the source. The call rests on the fitted dose curve; in most records, active means well fitted activation curve with a large enough effect in the repeat runs; inconclusive means weak or mixed curves; inactive means flat fitted curve, though single readings scatter.

Experiment: Caspase-3/7 induction in CHO-K1 cells by small molecules, qHTS assay (AID 1346980); further: nearly all actives have a fitted effect of over 15% in size
Settings: CHO-K1 caspase-3/7 induction, Caspase-Glo luminescence, 17 h; series mostly up to 92.4 µM
Text: National Center for Advancing Translational Sciences [NCATS]
NIH Chemical Genomics Center [NCGC]
U.S. Environmental Protection Agency [EPA]
National Institutes of Environmental Health Sciences [NIEHS]
National Toxicology Program [NTP]
Apoptosis is a process of programmed cell death and plays a central role in the development of multicellular organisms. It is a highly regulated process and induces cell death by activating caspases, which are the members of cysteine aspartic acid-specific protease (caspase) family. Caspases involved in apoptosis are classified by their mechanism of action as initiator caspases (caspase-2, -8, -9 and -10) and executioner caspases (caspase-3, -6, and -7). Inhibition of apoptosis results in number of cancers, autoimmune diseases, inflammatory diseases and viral infection. To identify small molecule compounds that induce apoptosis, a homogeneous, luminescent Caspase-Glo 3/7 assay was used. Wild type CHO-K1 cells were used to screen Tox21 libraries for identifying caspase-3/7 activity inducers.
CHO-K1 cells were dispensed at 1,500 per well in 5uL of culture medium into white solid bottom 1536-well plates (Corning Life Sciences, Corning, NY) using a Multidrop Combi (Thermo Scientific, Waltham, MA) dispenser. The assay plates were incubated at 37 C and 5% CO2 for 5hr, and then 23nL of compounds dissolved in DMSO and positive control were transferred using a Pintool station (Wako, San Diego, CA). The assay plates were incubated at 37C and 5% CO2 for 17hr. For caspase-3/7 activity read, 4uL of Caspase-Glo 3/7 reagent (Promega Corporation, Madison, WI) was added to each well of the assay plates using Flying Reagent Dispenser (FRD, Aurora Discovery, San Diego, CA) and incubated the assay plates at room temperature for 30min. The luminescence signal was quantified using a ViewLux plate reader (Perkin Elmer, Shelton, CT).
For CCCC1COC(Cn2cncn2)(c2ccc(Cl)cc2Cl)O1 (stereo not given), the outcome was “inactive”.
For Cn1cc(-c2ccccc2)c(=O)c(-c2cccc(C(F)(F)F)c2)c1, the outcome was “inactive”.
In the case of Cc1ccc(N)cc1Cl, the outcome is reported as “inactive”.
With CNC(=O)Oc1ccccc1OC(C)C the outcome was “inactive”.
With O=C(O)c1ccccn1 the outcome was “inactive”.
With CC(C)(C)OOC(C)(C)C the outcome was “inactive”.
With COP(N)(=O)SC (stereo not given) the outcome was “inactive”.
In the case of CC(=O)C=C(C)C, the outcome is reported as “inactive”.
With C=CCO the outcome was “inactive”.
With Clc1cccc(Cl)c1Cl the outcome was “inactive”.
For CCCCN(CC)C(=O)SCCC, the outcome was “inactive”.
With Clc1ccccc1Cl the outcome was “inactive”.
In the case of CN(C)CCO, the outcome is reported as “inactive”.
For CC(Br)C(=O)O (stereo not given), the outcome was “inactive”.
In the case of CCC(C)(CC)c1cc(NC(=O)c2c(OC)cccc2OC)on1, the outcome is reported as “inactive”.
For CN(N=O)c1ccccc1, the outcome was “inactive”.
In the case of Cc1cc(-c2cc(C)c(N)c(C)c2)cc(C)c1N, the outcome is reported as “inactive”.
In the case of CCNc1nc(NC(C)(C)C)nc(SC)n1, the outcome is reported as “inactive”.
In the case of CC(C)(C)C(O)(CCc1ccc(Cl)cc1)Cn1cncn1 (stereo not given), the outcome is reported as “inactive”.
With c1cc2c3c(cccc3c1)CC2 the outcome was “inactive”.
In the case of CC(C#N)CCC#N (stereo not given), the outcome is reported as “inactive”.
With Cc1ccc(N)cc1N the outcome was “inactive”.
In the case of CCc1cccc(C)c1N(C(=O)CCl)C(C)COC (stereo not given), the outcome is reported as “inactive”.
In the case of CCCCCOC(=O)c1ccccc1C(=O)OCCCCC, the outcome is reported as “inactive”.
With C[C@]12CC[C@H]3[C@@H](CC[C@@]45O[C@@H]4C(O)=C(C#N)C[C@]35C)[C@@H]1CC[C@@H]2O the outcome was “inactive”.
In the case of O=Cc1cccc(Oc2ccccc2)c1, the outcome is reported as “inactive”.
In the case of CCCN(CCC)N=O, the outcome is reported as “inactive”.
With O=C(NC(=O)c1c(F)cccc1F)Nc1cc(Cl)c(OC(F)(F)C(F)C(F)(F)F)cc1Cl (stereo not given) the outcome was “inactive”.
With COc1ccc2c3c1O[C@H]1[C@@H](O)C=C[C@H]4[C@@H](C2)N(C)CC[C@@]341 the outcome was “inactive”.
In the case of C=CC(N)=O, the outcome is reported as “inactive”.
With COC(=O)NC(=S)Nc1ccccc1NC(=S)NC(=O)OC the outcome was “inactive”.
With CCOP(=S)(OCC)Oc1cnc2ccccc2n1 the outcome was “inactive”.
With CCN(CC)CCO the outcome was “inactive”.
With CC(C)(C)OOC(=O)c1ccccc1 the outcome was “inactive”.
In the case of CC(C)N1C(=O)c2ccccc2NS1(=O)=O, the outcome is reported as “inactive”.
In the case of c1ccc(OP(Oc2ccccc2)Oc2ccccc2)cc1, the outcome is reported as “inactive”.
For NCC(O)c1ccc(O)cc1 (stereo not given), the outcome was “inactive”.
With O=S(=O)(c1ccc(O)cc1)c1ccc(O)cc1 the outcome was “inactive”.
With CCCN(CCC)c1c([N+](=O)[O-])cc(C(F)(F)F)cc1[N+](=O)[O-] the outcome was “inactive”.
In the case of CN(C)N=O, the outcome is reported as “inactive”.
